Reference: ChEMBL document CHEMBL3988442, “University of Dundee, Small-Polar-MMV Screening Library” (2021)
Hit rate of the full screen: of about 48,000 compounds, about 13,000 (27%) showed an effect of 50% or more. This is one part of the list.

What follows are molecules tested on Wolbachia pipientis (assay: Anti-Wolbachia Cell-Based Screen). Details: 5 µM.
Format: functional
Parameters: scale not given: in the data most compounds retested in dose-response had high values

Compound	Percent Effect
CCc1noc(CNc2ccc(C(=O)N3CCCC3)cc2C)n1	101.8%
Cc1ccc(CNc2ccc(N3CCC(CO)CC3)cn2)o1	-69.41%
NC(=O)CCn1nnc(-c2cc3ccccc3o2)n1	8.655%
OCCN1CCN(Cc2cn(-c3ccccc3)nn2)CC1	-6.326%
CCC1COCCN1C(=O)CNC(=O)c1ccoc1C (centres undefined)	-13.26%
Cn1c(C(F)(F)F)nn(CCNC(=O)CSCc2ccccc2)c1=O	0.8754%
Cc1cc(-c2cnc(NCc3ccc4c(c3)OCO4)nc2C(C)C)on1	111.2%
CCN1CCN(C(=O)Cn2nc(C(F)(F)F)c(Br)c2C2CC2)CC1	81.51%
Cc1cc(C)n(CC2CN(CCc3ccncc3)CCO2)n1 (centres undefined)	-8.109%
CSCC(=O)NC(Cc1ccc(C)cc1)c1ccccn1 (centres undefined)	-0.4247%
COCC(=O)NCc1cnc(C)nc1-c1cn(C)c2ccc(OC)cc12	67.07%
O=C(CC[C@@H]1CCCN2CCCC[C@H]12)NCCc1nc(O)cc(O)n1	-15.21%
CC(C(=O)N1CCN(CCOc2ccccc2)CC1)n1cncn1 (centres undefined)	-7.881%
CN1CC2(CCN(CCCOCc3ccccc3)CC2)OC1=O	106.4%
CC1=C(c2ccc(Cl)cc2)S(=O)(=O)N=C1N1CCc2ccccc21	182.9%
CNc1cc(C(=O)N2CCC3(CC2)Nc2ccccc2NC3=O)ccn1	27.99%
COCC(=O)N1C[C@@H](O)[C@H](N2CCN(c3ccccc3)CC2)C1	143.5%
Cc1nncn1CCNC(=O)C1SCCc2sccc21 (centres undefined)	0.3971%
COCCCN1C(=O)CC[C@H]2CN(c3ccc(C(N)=O)cn3)CC[C@H]21	-7.977%
C=C(C)CN(CC)C(=O)Nc1ccccc1CN(C)C(C)=O	4.408%
CC(C)c1cnc(CN(C)C2CCN(CCc3ccncc3)C2)o1 (centres undefined)	-3.327%
COC[C@]1(O)CCN(Cc2c[nH]c(CC3CCCC3)n2)CC1(C)C	12.99%

Compound	Percent Effect
CCSc1ncc(CN2CCN(c3nc(C)ncc3C)CC2)cn1	0.05242%
O=C(c1ccoc1)N1CCn2cnc(COCC3CC3)c2C1	-6.66%
COc1ccc(OCc2nc(C(=O)N3CCCNC(=O)C3)co2)cc1	-7.469%
Cc1ccsc1CN(Cc1ncccc1C(=O)O)C1CC1	-1.02%
COCc1noc(C2(c3cccc(Cl)c3)CCOCC2)n1	-3.313%
CCn1nc(C)c(NC(=O)C(C)C)c1C	-2.093%
Cc1ccc(S(=O)(=O)N2CCC(c3n[nH]cc3C(=O)N(C)C)CC2)cc1	124.5%
c1ccc(-c2ncc3c(n2)C2(CCN(c4ncccn4)C2)COC3)cc1 (centres undefined)	-0.2326%
COc1ccccc1N1CCC(CNC(=O)CN2CSCC2=O)C1 (centres undefined)	-5.034%
c1cnc(N2C[C@H]3CCC[C@@H](CN4CCCC4)[C@H]3C2)nc1	-23.6%
CSCc1cc(F)ccc1CNCc1cccc(O)c1	105.8%
Cc1nonc1CN(C)c1nc(-c2cccnc2)nc2c1CCNC2	3.087%
O=C(c1cncc2ccccc12)N1CCC[C@@H]1CO	106.1%
Cc1nccc(CNC(=O)CCc2c(C)nc3cc(O)nn3c2C)n1	98.09%
Cc1cc(CN(C)CC2CC(C3CCCCC3)=NO2)no1 (centres undefined)	7.354%
O=C(NCc1ccccn1)N1CC=C(c2ccccc2)CC1	32.63%
COc1cccc(CC(=O)N2CCc3ncnc(NCCO)c3CC2)c1	-0.2896%
Cc1nc(C)n(CC2CCCN(Cc3noc(C)n3)C2)n1 (centres undefined)	96.94%
CN1CCC(c2nc3ccc(-c4cccc(F)c4)cn3n2)CC1.O=C(O)C(F)(F)F	117.6%
Cc1c(-c2nnc(SCC(=O)O)n2C(C)c2ccccc2)cnn1C (centres undefined)	8.856%
Cc1ccc(C2(O)CCN(C(=O)CCn3ccc(=O)[nH]c3=O)CC2)nc1	97.51%
Br.Cc1ccc(OCCCSC2=NCCN2)cc1	5.255%

Compound	Percent Effect
COc1ccccc1OCC(=O)NS(=O)(=O)c1ccccc1F	-1.762%
COc1cc2c(cc1OC)S(=O)(=O)N(Cc1cccc(C)c1)C2=O	-2.103%
Cc1c(F)cc(C(=O)O)cc1S(=O)(=O)Nc1ccc(F)c(C#N)c1	122.4%
O=C(c1cc(F)cc(F)c1)N1CCC2(CC1)CC2	32.79%
Cn1cnc2c1C(COCC1CCOCC1)CN(C(=O)c1ccco1)C2.O=C(O)C(F)(F)F (centres undefined)	-6.702%
CNc1ncc(CN2CCCC2c2[nH]ncc2C(=O)N(C)C)cn1 (centres undefined)	118.3%
COCCN(C)C[C@@H]1CCC[C@@H]2CN(c3cc(OC)ncn3)C[C@@H]21.O=C(O)C(F)(F)F	-6.847%
N#Cc1ccc(NCCNc2ccc(C(F)(F)F)cn2)nc1	-10.16%
Cc1nnc(NC(=O)NCc2ccc(N3CCOCC3)nc2)s1	89.19%
Cc1cc(C)n(CC2CCCN2CCCS(=O)(=O)N(C)C)n1 (centres undefined)	-14.18%
Cc1nnc(-c2cccc(C#N)c2)n1C1CCN(C2CC2)C1=O (centres undefined)	99.28%
Cn1cc(CN2CC[C@H]3O[C@@H](C(=O)NC4CC4)CC[C@H]32)cn1.O=C(O)C(F)(F)F.O=C(O)C(F)(F)F	2.978%
CN(CC1(CO)CCCC1)c1nc2c(c(=O)[nH]1)Cc1ccccc1OC2	6.752%
COc1cccc(CN(C)C(=O)CN2CCN(c3nccs3)CC2)c1	7.332%
Cc1cn2c(n1)CCC(NS(=O)(=O)c1cc(C)sc1C)C2 (centres undefined)	-1.827%
CCc1n[nH]c(C2CN(C(=O)c3cnns3)CCO2)n1 (centres undefined)	-10.08%
Cc1nnc(C(C)N2CCCN(Cc3ccc(C#N)cc3)CC2)o1 (centres undefined)	105.5%
C[S+]([O-])CCNCc1ccc(OCc2cscn2)cc1 (centres undefined)	1.801%
O=C(O)C(F)(F)F.O=C([C@H]1CCCO1)N1CC[C@H](O)[C@@H]1Cc1ccncc1	-12.15%
CC(NCc1ccccc1Br)c1ccc2[nH]c(=O)[nH]c2c1 (centres undefined)	-2.776%
CN1CCN(C(=O)c2cc3c(s2)CCN3C(=O)C2CC2)CC1	-4.007%
O=c1ccc2c(n1CC1CC1)CCC(NS(=O)(=O)C1CC1)C2 (centres undefined)	-36.22%

Compound	Percent Effect
C[C@@H](NC(=O)c1cnccn1)c1c(-c2ccc(Cl)cc2)noc1C(=O)O.Cl	-1.348%
COCCN1C[C@H]2[C@@H](C1)N(Cc1ccc(C)o1)CC[C@H]2OC	6.788%
CC(C)N1CCOC(CC(=O)N2CC(c3ccncc3)C2)C1 (centres undefined)	103.1%
CCn1ncnc1CN1CCOC(Cc2cccc3ccccc23)C1 (centres undefined)	-5.971%
Cc1cc2c(=O)n3c(nc2s1)CCN(Cc1cncn1C)CC3.Cl	111.2%
CC(C)C(Sc1nccn1C1CC1)C(=O)NCc1cccnc1 (centres undefined)	93.78%
O=C(NCCCN1CCN(c2ncccn2)CC1)Nc1ccccn1	10.78%
Cc1nn(C)cc1-c1ccnc(N(C)Cc2ccc(F)cc2)n1	21.27%
CC(C)C1CN(C(=O)c2cc(=O)[nH]c(=O)[nH]2)CCC(=O)N1CC1CC1 (centres undefined)	7.498%
CC(=O)c1cc(CN2CCCCC2c2nc3cc(F)ccc3[nH]2)cs1 (centres undefined)	-8.075%
CCc1ccc(C(=O)NC2CCN(c3ccn(C)n3)C2)o1 (centres undefined)	-10.19%
Cn1cc(C(=O)NCC2CCN(C(=O)NC3CCCCC3)CC2)cn1	90.75%
NCC1CN(c2nc(-c3cccnc3)nc3c2CCNCC3)CCO1 (centres undefined)	-59.49%
CC(NC1(CNC(=O)CC2CCCC2)CCOCC1)c1ccccc1 (centres undefined)	-11.89%
CN(C)C(=O)CC1CCOc2ccccc21 (centres undefined)	-4.71%
OCCCN1CCCC1c1cccc(Br)c1 (centres undefined)	-6.004%
Cc1nccn1CC1CCCN(Cc2ccc(-c3cccnc3)cc2)C1 (centres undefined)	30.54%
CCN(CC1CCOC1)C(=O)c1cc(Cl)c2c(c1)OCO2 (centres undefined)	-2.452%
CCN(CC)C1(Cc2cc(CC(C)C)on2)COC1	-8.16%
COCCCC1CCCN(C(=O)CCc2cc(O)no2)C1 (centres undefined)	-11.88%
Cc1cc(NC(=O)NCc2ccc(S(=O)(=O)N3CCCC3)s2)no1	-7.015%
CCN1CC(COc2ccc(OC)cc2)Oc2ccncc2S1(=O)=O (centres undefined)	109.7%

Compound	Percent Effect
CC(C)Cc1noc(CNc2ccccc2CC(=O)N(C)C)n1	7.405%
COc1cccc(N2CCN(C(C(=O)O)c3ccc(OC)nc3)CC2)c1 (centres undefined)	-2.782%
O=c1[nH]c(-c2ccncc2)ncc1-c1ccnc(NC2CC2)n1	114.3%
Cc1cnn(CC2CCN(CC(O)c3ccccc3F)CC2)c1 (centres undefined)	-4.357%
CCOCCC(=O)NC(c1noc(C)n1)c1ccccc1F (centres undefined)	-21.83%
COCC1c2nnn(CC3CC3)c2CCN1C(=O)CS(C)(=O)=O (centres undefined)	-0.612%
O=C(Cc1ccccn1)N1CCC2(CCCN(CC3CCOCC3)C2)C1 (centres undefined)	-4.093%
COCCS(=O)(=O)N(Cc1cscn1)c1ccccc1	-16.91%
O=C([C@H]1CCCO1)N1CC[C@H](O)[C@@H]1Cc1cccnc1	104.4%
Cc1cc(N2CCC(NC(=O)CCc3ccco3)CC2)nc(C)n1	7.107%
CCc1cc(NCc2ccc(-n3cncn3)c(C)c2)n(C)n1	-10.44%
CC(C)(C)n1ncc2c1CCCC2NCc1cccc2c1OCO2 (centres undefined)	3.56%
CC(C)Oc1ccc(C(=O)Cn2cnnc2[S+](C)[O-])cc1 (centres undefined)	6.636%
Cc1ncc(CN2Cc3ccccc3O[C@]3(CC[C@H](CO)CC3)C2)cn1.Cl	-8.047%
O=C(c1ccco1)N1CCC(CSCc2ccco2)CC1	-5.267%
CCS(=O)(=O)N(C)C1CCN(c2cccc(F)c2C(C)=O)CC1	1.671%
Cc1ccc(-c2cc(C(=O)NCCCc3csc(N)n3)[nH]n2)s1	-6.732%
Cc1ncncc1C(=O)N1CCCC(c2[nH]ncc2S(C)(=O)=O)C1 (centres undefined)	130.2%
CCOc1ccc(NC(=O)C2OC(c3cccs3)=NN2C(C)=O)cc1 (centres undefined)	122.8%
Cc1occc1C(=O)N1CC[C@@H](N2CCOCC2)[C@@H]1Cc1ccccc1	5.558%
CC(Oc1cccc(Cl)c1)C(=O)Nc1cnn(CC(=O)NC2CC2)c1 (centres undefined)	3.95%
